# Earlier results, collected in PubChem BioAssay AID977611.
# Hit rate of the full screen: of about 3,900 compounds, about 3,900 (100%) were called active. The limit is not given here; nearly all actives have Kd up to about 4200 µM. The set was probably picked from earlier hits. The list shows a part of the results. Where a SMILES comes first, the peptide text is derived from it. Non-standard residues stand in square brackets, D forms with d. Square brackets hold non-standard residues; d marks the D form. Residues, ends and D or L forms follow the SMILES beside them. Peptide text beside a SMILES is read from it. [ ]: non-standard residue; d: D form. Orn(CH(NH2)2) = NC(N)NCCC[C@H](N)C(=O)O
# Assay: PubChem AID 977611
# Details: PDB protein-ligand complexes, literature Kd
compound,measurement,setting,value
H-TCIYNPLFGS-OH,Kd,"protein: Sorting nexin-17 SNX17, PDB entry 4tkn",1300 nM (active)
CCC(=O)C(=O)O,Kd,"protein: 4-HYDROXY-2-OXO-HEPTANE-1,7-DIOATE ALDOLASE, PDB entry 4b5t",470000 nM (active)
CC(=O)N[C@H]1/C(=N/OC(=O)Nc2ccccc2)O[C@H](CO)[C@@H](O)[C@@H]1O,Kd,"protein: BETA-N-ACETYLHEXOSAMINIDASE, PDB entry 4azb",57.7 nM (active)
same,Kd,"protein: BETA-N-ACETYLHEXOSAMINIDASE, PDB entry 4azg",79 nM (active)
same,Kd,"protein: BETA-N-ACETYLHEXOSAMINIDASE, PDB entry 4azi",35.6 nM (active)
COc1ccc(C[C@H](NC(=O)[C@@H](C)NC(=O)CN2CCOCC2)C(=O)N[C@@H](Cc2ccccc2)[C@@H](O)[C@H](C)CO)cc1,Kd,"protein: yCP, PDB entry 4qlv",14 nM (active)
CCC[C@H](COc1ccc(-c2nc3ccccc3n2Cc2ccccc2)cc1)n1c(-c2ccccc2)nc2ccccc21,Kd,"protein: Retinal rod rhodopsin-sensitive cGMP 3',5'-cyclic phosphodiesterase subunit delta, PDB entry 4jvb",39 nM (active)
CC[C@H](C)[C@H](NC(=O)[C@@H]1CCCN1C(=O)[C@H](CCCNC(N)N)NC(=O)[C@@H]1CCCN1C(=O)[C@H](Cc1cnc[nH]1)NC(=O)[C@@H](N)CO)C(=O)N[C@@H](CCCNC(N)N)C(=O)N[C@H](C(=O)O)C(C)C (H-SHP[Orn(CH(NH2)2)]PI[Orn(CH(NH2)2)]V-OH),Kd,"protein: Chaperone protein DnaK, PDB entry 4ezr",6300 nM (active)
C[C@H](NC(=O)CN)C(=O)N[C@@H](Cc1ccccc1)C(=O)N[C@@H](Cc1ccccc1)C(=O)N[C@@H](CO)C(=O)N[C@@H](C)C(=O)N[C@@H](CCCNC(N)N)C(=O)NCC(=O)N[C@@H](Cc1cnc[nH]1)C(=O)N[C@@H](CCCNC(N)N)C(=O)N1CCC[C@H]1C(=O)O (H-GAFFSA[Orn(CH(NH2)2)]GH[Orn(CH(NH2)2)]P-OH),Kd,"protein: fibrinogen-binding protein SdrG, PDB entry 1r17",379 nM (active)
CSCC[C@H](NC(=O)[C@H](CCC(=O)O)NC(=O)[C@H](CCCNC(N)N)NC(=O)[C@@H](N)Cc1cnc[nH]1)C(=O)N[C@@H](C)C(=O)N[C@H](C(=O)N[C@@H](CC(=O)O)C(=O)N[C@@H](CS)C(=O)N1CCC[C@H]1C(=O)O)C(C)C (H-H[Orn(CH(NH2)2)]EMAVDCP-OH),Kd,"protein: Par-6 PDZ domain, PDB entry 1x8s",8000 nM (active)
H-GSLLRVQAHIRKKMV-OH,Kd,"protein: Myosin A tail domain interacting protein MTIP-delta60, PDB entry 4r1e",52 nM (active)
CSCC[C@H](NC(=O)[C@H](Cc1cnc[nH]1)NC(=O)[C@@H](NC(=O)[C@H](CCCCN)NC(=O)[C@H](C)NC(=O)[C@H](CO)NC(=O)[C@H](C)NC(=O)[C@@H](N)CCCNC(N)N)[C@@H](C)O)C(=O)N[C@@H](Cc1ccc(O)cc1)C(=O)N1CCC[C@H]1C(=O)N[C@H](C(=O)N[C@@H](CCCNC(N)N)C(=O)N[C@@H](CC(N)=O)C(=O)N[C@@H](Cc1ccc(O)cc1)C(=O)N[C@@H](CO)C(=O)N1CCC[C@H]1C(=O)O)C(C)C (H-[Orn(CH(NH2)2)]ASAKTHMYPV[Orn(CH(NH2)2)]NYSP-OH),Kd,"protein: ezrinradixinmoesin (ERM) proteins, PDB entry 2emt",201 nM (active)
CSCC[C@H](NC(=O)[C@H](CCCCN)NC(=O)[C@@H](NC(=O)[C@H](Cc1ccc(O)cc1)NC(=O)[C@@H](NC(=O)CNC(=O)[C@@H](NC(=O)[C@@H](N)[C@@H](C)O)[C@@H](C)O)C(C)C)C(C)C)C(=O)N1CCC[C@H]1C(=O)N1CCC[C@H]1C(=O)O (H-TTGVYVKMPP-OH),Kd,"protein: AP50, PDB entry 1h6e",700 nM (active)
CC(C)C[C@H](NC(=O)[C@H](CCC(=O)O)NC(=O)[C@@H](N)CCCNC(N)N)C(=O)N[C@@H](CC(C)C)C(=O)N1CCC[C@H]1C(=O)N[C@@H](CCC(=O)O)C(=O)N[C@@H](CC(C)C)C(=O)N1CCC[C@H]1C(=O)N[C@@H](Cc1cnc[nH]1)C(=O)N1CCC[C@H]1C(=O)N1CCC[C@H]1C=O (H-[Orn(CH(NH2)2)]ELLPELPHPP-aldehyde),Kd,"protein: MIT domain of Saci1372 (Vps4), PDB entry 2w2u",35000 nM (active)
CC[C@H](C)[C@H](NC(=O)[C@H](CO)NC(=O)[C@H](CCCNC(N)N)NC(=O)CNC(=O)[C@H](C)NC(=O)[C@H](CCC(=O)O)NC(=O)[C@H](CCCCN)NC(=O)[C@@H](NC(=O)[C@@H](NC(=O)[C@H](C)NC(=O)[C@@H](NC(=O)[C@H](CC(C)C)NC(=O)[C@H](CO)NC(=O)CN)C(C)C)[C@@H](C)O)C(C)C)C(=O)N[C@@H](Cc1cnc[nH]1)C(=O)N[C@@H](CCC(=O)O)C(=O)N[C@H](C(=O)N1CCC[C@H]1C(=O)N[C@@H](CCCNC(N)N)C(=O)O)[C@@H](C)CC (H-GSLVATVKEAG[Orn(CH(NH2)2)]SIHEIP[Orn(CH(NH2)2)]-OH),Kd,"protein: the BTB domain from B-cell lymphoma 6 protein(BCL6), PDB entry 1r2b",11400 nM (active)
CC[C@H](C)[C@H](NC(=O)[C@H](Cc1cnc[nH]1)NC(=O)[C@H](C)NC(=O)[C@H](CCC(N)=O)NC(=O)[C@@H](NC(=O)[C@H](CCCNC(N)N)NC(=O)[C@H](CC(C)C)NC(=O)[C@H](CC(C)C)NC(=O)[C@H](CO)NC(=O)[C@@H]1CCCN1C(=O)[C@@H](NC(=O)[C@H](CC(N)=O)NC(=O)[C@@H](N)CCCCN)[C@@H](C)CC)C(C)C)C(=O)N[C@@H](CCCNC(N)N)C(=O)N[C@@H](CCCCN)C(=O)N[C@@H](CCCCN)C(=O)N[C@@H](CCSC)C(=O)N[C@H](C(=O)O)C(C)C (HELM PEPTIDE1{K.N.I.P.S.L.L.[NC(N)NCCC[C@H](N[*:1])C(=O)[*:2]].V.Q.A.H.I.[NC(N)NCCC[C@H](N[*:1])C(=O)[*:2]].K.K.M.V}$$$$V2.0),Kd,"protein: MYOSIN A TAIL DOMAIN INTERACTING PROTEIN, PDB entry 4aom",85 nM (active)
NC(=O)CC[C@H](NC(=O)CCc1ccc(-c2cc(-c3ccccc3)cs2)cc1)C(=O)N[C@@H](CCC(=O)O)C(N)=O,Kd,"protein: Macrophage metalloelastase, PDB entry 3tsk",67 nM (active)
CCC(CC)Nc1cc(C)nc(Oc2c(C)cc(C)cc2C)c1C,Kd,"protein: Corticotropin-releasing factor receptor 1, T4-Lysozyme chimeric construct, PDB entry 4k5y",6.7 nM (active)
C=C/C(C)=C\[C@@]1(C)SC(=O)C(C(C)=O)=C1O,Kd,"protein: 3-OXOACYL-[ACYL-CARRIER-PROTEIN] SYNTHASE 1, PDB entry 4c6u",25600 nM (active)
same,Kd,"protein: 3-OXOACYL-[ACYL-CARRIER-PROTEIN] SYNTHASE 1, PDB entry 4c6v",25600 nM (active)
C=C/C(C)=C/[C@@]1(C)SC(=O)/C(=C(\O)C(F)(F)F)C1=O,Kd,"protein: 3-OXOACYL-[ACYL-CARRIER-PROTEIN] SYNTHASE 1, PDB entry 4c73",12100 nM (active)
CNc1nc2c(CC[C@H]3O[C@@H](OC)[C@H](OC)[C@@H]3O)c3nc(N)[nH]c(=O)c3cc2[nH]1,Kd,"protein: tRNA guanine transglycosylase (TGT), PDB entry 4lbu",276 nM (active)
